# Screening data deposited in PubChem BioAssay by National Center for Advancing Translational Sciences (NCATS).
# Most compounds without a hit are left out; they make up all but 6.2% or so of the library.
# FMDV inh: blocks foot and mouth disease virus. FMDV antiviral cell-based qHTS. Potency, µM (highest dose often 57.9 µM), for the others: at the top dose activity change, negative = inhibition, usual class: inhibitors. 410,000 tested, 1.2% active; calls by dose curve; tested in HEK293T cells; also: read-out not given here; potency is read from the fitted curve at half-maximal effect; nearly all actives have a fitted effect of over 45% in size
# LASV entry inh: blocks Lassa virus binding to or entry into cells; Potency, µM (series often up to 37.9 µM), inactives show at the highest dose activity change, negative = inhibition, actives largely listed as inhibitors; AID 540256; Lassa virus pseudotype entry inhibition, cell reporter; 300,000 tested, 1.2% active; calls by dose curve; tested in HEK293 cells; also: potency is read from the fitted curve at half-maximal effect; nearly all actives have a fitted effect of over 50% in size
# MARV entry inh: blocks Marburg virus binding to or entry into cells | Marburg virus pseudotyped entry inhibition, cell reporter | Potency, µM (titrated, usually from 37.8 µM), for inactives: at the top dose activity change, negative = inhibition, actives largely listed as inhibitors | 300,000 tested, 1.8% active; calls by dose curve; tested in HEK293 cells; also: potency is read from the fitted curve at half-maximal effect
# HCMV inh: blocks human cytomegalovirus replication. 410,000 tested, 4.5% active. activity change, negative = inhibition, % at 57.5 µM. HFF cells, HCMV-luciferase reporter, 72 h; active compounds read low; in the data active = activity change below about -60%; inconclusive = no clear call, values can overlap the other calls; inactive = above about -39%
#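 Two compound doses tested in HFFs infected with HCMV-luciferase, MOI 1 PFU/cell, 72 h at 37C. Lysate luminescence read with OneGlo; data normalized against buffer-only and 10uM Salinomycin inhibitor controls.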
# * = called active by the depositor; ? = inconclusive; · = no result shown; [ ] = another dose, or the depositor's remark. % is scaled to controls: 0 for no effect and ±100 for the full control effect.
SMILES,FMDV inh,LASV entry inh,MARV entry inh,HCMV inh
COc1cc(OC)c(C(=O)O/N=C(\N)c2ccc(C)cc2)cc1OC,19%,?,7.9µM*,20
S=C(Nc1ccccc1Cl)NC1CCN(Cc2ccccc2)CC1,0%,-17%,?,-34
O=C(Cn1c(=O)n(-c2ccccc2)c(=O)c2sc3ccccc3c21)N1CCCC1,-11%,5%[46.1 µM],4%[46.1 µM],-19
Cc1ccc(C(=O)N/C(=C\c2ccccc2)C(=O)NCC2CCCO2)cc1 (configuration not stated),-10%,?,-17%,-1
CCCc1cc(=O)n2[nH]cc(-c3ccc(Cl)cc3)c2n1,?,?,?,-96*
O=C(Nc1ccc(Br)cc1)c1cc(Br)cc(Br)c1O,·,·,·,-99*
O=C(CCCCCn1c(=S)[nH]c2ccc(N3CCOCC3)cc2c1=O)NCc1ccccc1,-13%,-7%,6%,-30
COc1ccc(NC(=O)/C(Cl)=C(/Cl)S(=O)Cc2ccc(Cl)cc2)cn1 (configuration not stated),8.9µM*,3.2µM*,?,-100*
O=C(/C=C/c1ccccc1Cl)c1cccnc1,14µM*,?,?,-15
Cc1nn(Cc2ccc(Cl)cc2)c(C)c1NC(=O)c1noc2c1CCc1ccccc1-2,40µM*,-15%[46.1 µM],17%[46.1 µM],36
Cc1ccccc1CCNC(=O)CCn1nc(C)c2c(C)n(-c3ccccc3)nc2c1=O,-19%,·,·,-60*
Cc1ccc(OCCCNC2CCCC2)cc1,3%,-1%,16%,-6
c1ccc(-c2cc3ccccc3nc2N2CCCC2)cc1,-22%,3%,-1%,-61*
Cc1cc(C)c(C#N)c(Nc2ccc3c(c2)OCCO3)n1,1%,·,·,93
Cc1ccc(NC(=O)CNC(=O)c2ccc3c(c2)OCO3)nc1,6%,11%[46.1 µM],1%[46.1 µM],20
COC(=O)c1ccccc1S(=O)(=O)N1CCC(C(=O)N(C)CCOc2ccccc2)CC1,?,5%,12%[46.1 µM],20
O=C1c2[nH]nc(-c3ccccc3O)c2C(c2ccc(F)cc2)N1Cc1ccco1 (configuration not stated),?,8.2µM*,?,-35
Nc1ncnc2occ(-c3ccc(NC(=O)Nc4cc(C(F)(F)F)cc(C(F)(F)F)c4)cc3)c12,·,20µM*,·,·
CC(=O)c1cccc(NC(=O)COC(=O)c2ccc(S(C)(=O)=O)c([N+](=O)[O-])c2)c1,?,·,·,-24
Clc1ccc(-c2csc3ncnc(NCCN4CCOCC4)c23)cc1,?,?,?,-75*
Cc1ccccc1NC(=O)COC(=O)c1ccc(S(C)(=O)=O)c([N+](=O)[O-])c1,32µM*,21µM*,9.2µM*,-93*
CCC(=O)N1c2ccc(S(=O)(=O)NCc3ccccc3)cc2CC1C (configuration not stated),13%,·,·,?
COc1ccc(-c2csc3ncnc(N4CCN(S(=O)(=O)c5cccc(C(F)(F)F)c5)CC4)c23)cc1,-17%,4%,1%,?
CNC(C)Cc1ccc(OC)cc1 (configuration not stated),·,·,·,4
CS(=O)(=O)c1ccc(C(=O)OCc2nnc(-c3ccccc3)o2)cc1[N+](=O)[O-],0%,?,3.2µM*,8
SMILES,FMDV inh,LASV entry inh,MARV entry inh,HCMV inh
O=C1CC(Sc2nnnn2-c2ccccc2)C(=O)N1c1cccc(Cl)c1 (configuration not stated),-7%,?,?,-62*
CCOc1ccc(NC(=O)Nc2nc(SCC)ns2)cc1,-30%,?,?,-61*
COc1ccc(NC(=O)C(Cl)=C(Cl)Cl)cn1,-7%,?,?,0
O=S(=O)(NC1CCCC1)OCC(Cl)(Cl)Cl,24%,·,·,-63*
COC(=O)c1cc(S(=O)(=O)N(C)c2ccc(C)c(C)c2)c[nH]1,0%,·,·,0
CCn1cc(Cl)c(C(=O)Nc2ccc3c(c2)OCCO3)n1,-17%,?,10µM*,56
COc1ccc(CNCCC(c2ccc(OC(C)C)cc2)c2ccccc2OC)cc1OC (configuration not stated),?,?,?,-98*
Cc1ccc(NCc2nnc(SC(C)C(=O)N/N=C/c3ccc(C)o3)n2-c2ccccc2)cc1 (configuration not stated),-3%,-10%,13%[46.1 µM],2
CCC(Oc1ccc(F)cc1)C(=O)Nc1nc2c(s1)CCCC2 (configuration not stated),-13%,-5%[46.1 µM],-24%[46.1 µM],-11
O=C(c1ccc(OC2CCN(CCc3ccccc3)CC2)cc1)N1CCC(CO)CC1,13%,·,·,3
Cc1ccc(NS(=O)(=O)c2cc([N+](=O)[O-])ccc2NNC(=S)Nc2cc(C)ccc2C)c(C)c1,?,14µM*,?,-103*
COc1ccc(NC(NC(=O)c2ccc(OC)cc2)C(Cl)(Cl)Cl)cc1 (configuration not stated),-27%,?,?,-27
CCCn1c2c(c(O)c(C(=O)NCCCN(CC)CC)c1=O)CCCC2,-28%,-17%,10µM*,-13
O=C(COC(=O)c1cccnc1Cl)Nc1cc(S(=O)(=O)N2CCCCCC2)ccc1Cl,?,14%,3%,-19
